Rows were chosen to be rich in hits. Some 6.6% of all compounds tested hit in one or more screens of this group.
Autofluor counter = flagged as autofluorescent in microsphere protease counterscreen. 360,000 compounds, 3.1% hits. fluorescence intensity (no concentration beside the values). compound autofluorescence counterscreen, microsphere flow cytometry; hits give high values; in the data active = fluorescence intensity above about 16000; inconclusive = no clear call, values can overlap the other calls
Anthrax LF prot = inhibitors of Bacillus anthracis lethal factor protease; AID 588501; inhibition, % at 10 µM; P15917; 360,000 compounds, 0.12% hits; multiplex microsphere protease cleavage assay, LF; in the data active = inhibition above about 30%; inconclusive = no clear call, values can overlap the other calls; also: plate controls were buffer without enzyme for full effect and enzyme alone for no effect
BoNT A protease = inhibitors of Botulinum neurotoxin A light chain protease. 360,000 compounds, 0.17% hits. multiplex microsphere protease substrate cleavage, flow cytometry. inhibition, % at 10 µM; in the data active = inhibition above about 30%; inconclusive = no clear call, values can overlap the other calls; also: plate controls were buffer without enzyme for full effect and enzyme alone for no effect
Mtb FBA inh = inhibitors of M. tuberculosis fructose-bisphosphate aldolase; P9WQA3; purified M. tuberculosis FBA, fluorescence read-out; inhibition, % at 1 µM; 360,000 compounds, 2.3% hits; AID 588726;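 also: 0% = vehicle and 100% = reference inhibitor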
Target sequence (P9WQA3 whole entry, looked up): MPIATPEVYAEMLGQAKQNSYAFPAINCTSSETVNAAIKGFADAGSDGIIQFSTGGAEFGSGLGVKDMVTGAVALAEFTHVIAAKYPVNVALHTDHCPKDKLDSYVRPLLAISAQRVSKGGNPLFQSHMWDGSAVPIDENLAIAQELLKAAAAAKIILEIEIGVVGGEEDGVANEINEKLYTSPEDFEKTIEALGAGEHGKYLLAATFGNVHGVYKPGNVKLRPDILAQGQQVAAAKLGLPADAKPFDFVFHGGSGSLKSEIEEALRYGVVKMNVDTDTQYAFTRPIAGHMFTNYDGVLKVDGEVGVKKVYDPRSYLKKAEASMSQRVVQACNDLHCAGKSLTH
GDH-TPI counter-1 = GDH-TPI coupled enzyme inhibition counter-screen; GDH-TPI coupled enzyme counterscreen, NADH absorbance; inhibition, % at 4.8 µM; 360,000 compounds, 1.2% hits; in the data active = inhibition above about 30%;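 also: 0% = DMSO wells and 100% = wells lacking the enzyme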
BoNT-F LC inh = inhibitors of Botulinum neurotoxin F light chain protease | inhibition, % at 10 µM | 360,000 compounds, 0.22% hits | Multiplex microsphere protease cleavage assay, flow cytometry; in the data active = inhibition above about 35%, passing the limit was not always enough; inconclusive = no clear call, values can overlap the other calls; also: plate controls were buffer without enzyme for full effect and enzyme alone for no effect
Mtb FBA confirm = confirmation of M. tuberculosis fructose-bisphosphate aldolase inhibitors. shares compounds with Mtb FBA inh. purified M. tuberculosis FBA, fluorescence read-out. inhibition, % at 1 µM. 5,600 compounds, 78% hits. AID 651616;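 also: 0% = vehicle wells and 100% = reference inhibitor wells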
GDH-TPI counter-2 = inhibits GDH-TPI coupling enzymes, flagging Mtb FBA hits | shares compounds with Mtb FBA inh | GDH-TPI coupled enzyme counterscreen, fluorescence | inhibition, % at 1 µM | 5,600 compounds, 81% hits | AID 652141; in the data active = inhibition above about 10%
GDH-TPI DR = counter-screen for M. tuberculosis FBA inhibitors: GDH-TPI dose response; shares compounds with Mtb FBA inh; GDH-TPI coupled enzyme assay, fluorescence, artifact counterscreen; IC50, µM; 170 compounds, 79% hits; AID 652145; call rule not given here
* = called active by the depositor; ? = inconclusive; . = no result shown; + = active, no number. Rule as the data show it, unless noted: active = inhibition above about 27%; inactive = the rest.

SMILES | Autofluor counter | Anthrax LF prot | BoNT A protease | Mtb FBA inh | GDH-TPI counter-1 | BoNT-F LC inh | Mtb FBA confirm | GDH-TPI counter-2 | others
COc1ccc2oc(C(=O)OC(C)C(=O)N3C(C)CCCC3C)c(C)c2c1 (configuration not stated) | 3836 | -4 | 0 | 62* | 18 | -2 | 51* | 31*
CCOc1ccc2[nH]c3c(NCCC(C)C)ncnc3c2c1 | 4774 | -4 | 2 | 49* | 0 | -19 | 6 | -6
Cc1cc(C)cc(-n2c(N)c(C(=O)Nc3c(C)n(C)n(-c4ccccc4)c3=O)c3nc4ccccc4nc32)c1 | 8721 | 5 | 8 | 0 | 5 | 4 | . | .
COCC(C)NC(=O)c1ccc2nc(-c3ccccc3)c(-c3ccccc3)nc2c1 (configuration not stated) | 3159 | 17 | 5 | 42* | 18 | ? | 52* | 49*
COc1ccccc1N1CCN(C(=O)c2coc(=O)c(Br)c2)CC1 | 3728 | ? | 1 | 84* | 15 | 30 | + | +
CNc1nc(NCc2ccccc2)c2sccc2n1 | 3740 | 2 | 0 | 7 | 6 | -1 | . | .
CCOC(=O)C1=NNC2(CC(=O)N(c3cc(C)cc(C)c3)C2=O)C1 (configuration not stated) | 4514 | -8 | -1 | 0 | -3 | -11 | . | .
COC(CNC(=O)CCc1c(C)nc2c(c(C)nn2-c2ccc(C)cc2)c1C)OC | 3543 | 5 | -3 | 40* | 19 | 3 | -12 | -12
COc1ccc(C(=O)/C=C/Nc2ccc([N+](=O)[O-])cc2C)cc1OC | 2852 | -1 | 8 | 88* | 13 | 8 | 83* | 75*
COCCn1c(C)nnc1SCC(=O)NNC(=O)c1ccc(Cl)cc1 | 3911 | -10 | -5 | 1 | -1 | -24 | . | .
O=C1OC(/C=C/c2ccc(Cl)cc2Cl)=NC/1=C\c1cccs1 | 6876 | 8 | 17 | 3 | 25 | 12 | . | .
CCOc1ccccc1NC(=O)C(c1ccccc1)N1CCN(C(=O)c2ccco2)CC1 (configuration not stated) | 6558 | -1 | -3 | 0 | 6 | -7 | . | .
CN(C)c1ccc(-c2ccnc3c2CC(C)(C(=O)NCc2ccco2)O3)cc1 (configuration not stated) | 3848 | -7 | 0 | 31* | 14 | -3 | 73* | 52*
Cc1cc(OCC(=O)N[C@@H](CSCc2ccccc2)C(=O)O)c2c(C)c(C)c(=O)oc2c1 | 4035 | -7 | 0 | 62* | 18 | 1 | 78* | 68*
CC(C)n1c(=O)c2ccccc2n1Cc1cn(-c2ccc(Cl)cc2)nn1 | 5709 | -4 | -1 | 56* | . | -6 | 35* | 30*
CCOc1ccc(NC(=O)NNC(=O)c2ccc3ccccc3c2O)cc1 | 5786 | -1 | 1 | 40* | 10 | -2 | 28* | 10 | GDH-TPI DR=5.7*
CN1C(=O)CC(N2CCN(CC(=O)N3CCCC3)CC2)C1=O (configuration not stated) | 3298 | 2 | 1 | 1 | -7 | 1 | . | .
COc1ccccc1-n1c(=O)[nH]c2c(C(N)=O)nc(C3CCCCC3)nc21 | 4703 | -10 | -1 | 27* | 18 | -3 | + | +
O=C(NCc1cccnc1)c1noc2c1CCCCC2 | 10589 | 0 | 1 | 6 | 0 | 1 | . | .
CCCc1cc(=O)oc2cc(C)cc(OCC(=O)NCC(O)c3ccccc3)c12 (configuration not stated) | 6048 | -2 | 2 | 61* | 10 | 0 | 161* | 151*
O=C(Nc1nnc(-c2ccncc2)s1)C1CCCO1 (configuration not stated) | 16579* | -5 | -1 | 82* | 26 | -3 | 15 | -6 | GDH-TPI DR=2*
Cc1cccc(C)c1NC(=O)COc1ccc2c(C)c(Cc3ccccc3)c(=O)oc2c1 | 6923 | -2 | -1 | 57* | 16 | -7 | + | 193*
CCOC(=O)NN1C(=O)c2ccccc2NC1c1ccc(N(C)C)cc1 (configuration not stated) | 8622 | 0 | 0 | 10 | 17 | 5 | . | .
CCOc1ccc(NC2OC(CO)C(O)C(O)C2O)c([N+](=O)[O-])c1 (configuration not stated) | 2147 | 0 | -1 | -6 | 4 | -2 | . | .
C[C@@H](CO)NC(=O)c1ccc2c3n(nc2c1)-c1ccccc1CO3 | 3210 | 6 | 0 | 22 | 17 | 4 | . | .
SMILES | Autofluor counter | Anthrax LF prot | BoNT A protease | Mtb FBA inh | GDH-TPI counter-1 | BoNT-F LC inh | Mtb FBA confirm | GDH-TPI counter-2 | others
O=C(CN1CCCC1)Nc1c2c(nc3ccccc13)N(Cc1ccccc1)CC2 | 10972 | -3 | 1 | 31* | 9 | -1 | 46* | 34*
O=C(Nc1ccc(Cl)cc1)C1C2C=CC3(O2)C1C(=O)N(CCCN1CCCCC1)C3C(=O)NC1CCCCC1 (configuration not stated) | 3603 | 10 | 4 | 2 | -8 | 18 | . | .
c1ccc(-n2cc(CN3CCC(N4CCOCC4)CC3)c(-c3ccc4c(c3)OCO4)n2)cc1 | 2093 | 0 | 0 | 36* | 11 | -3 | 55* | 66*
Cc1ccc(NC(=O)c2ccccc2F)nc1 | 5350 | -10 | 0 | 33* | 3 | -9 | 96* | 78*
CCOc1ccsc1C(=O)O | 6091 | 7 | 1 | -3 | -2 | 0 | . | .
Cc1ccc(-c2cc(-c3ccccc3Cl)c(C#N)c(N)n2)o1 | 5197 | 2 | 5 | 16 | -1 | -12 | . | .
O=C1CC(C(=O)Nc2ccc(O)c(C(=O)O)c2)C(c2ccccc2)O1 (configuration not stated) | 9962 | 2 | 2 | 59* | 8 | 2 | 143* | 165*
Cc1ccc2[nH]c3c(=O)n(N)c(C)nc3c2c1 | 3631 | -3 | -1 | 41* | 14 | 2 | 39* | 27*
CCOC(=O)c1cnc2c(-c3ccc(F)cc3)cnn2c1C(F)(F)F | 3446 | -1 | 2 | 74* | 13 | 30 | 17 | 7
Cc1[nH]c2ccccc2c1-c1nc2ccccc2[nH]1 | 3490 | 2 | 0 | 14 | 11 | -5 | . | .
CCC(C)NC(=S)Nc1ccc2nc(N3CCOCC3)cc(C)c2c1 (configuration not stated) | 3742 | -2 | -3 | 29* | 6 | -13 | 1 | -2
Cc1c(OCC(=O)NC(Cc2ccc(Cl)cc2)C(=O)O)ccc2c1oc(=O)c1ccccc12 (configuration not stated) | 5600 | -6 | -1 | 17 | 16 | 0 | . | .
COc1ccc2cc(C(=O)NCc3ccccc3)c(=O)oc2c1 | 3866 | -12 | -2 | 33* | 16 | 9 | 65* | 50*
O=C(c1ccco1)N1CCCN(Cc2nc(-c3cccs3)no2)CC1 | 3880 | 0 | -1 | -3 | 14 | -2 | . | .
CCOCCCNC(=O)c1cc2c(=O)n3cccc(C)c3nc2s1 | 3747 | 5 | 0 | 24 | 15 | 23 | . | .
CCN(CC)C(=O)CCSc1nnc(-c2ccco2)o1 | 4057 | 0 | -1 | 2 | 4 | -8 | . | .
c1nc(N2CCCCCC2)c2[nH]cnc2n1 | 5711 | 4 | 0 | 5 | 3 | 0 | . | .
COc1ccc(/C=N/Nc2ncnc(Cl)c2N)cc1OC | 2179 | -2 | 0 | 2 | 16 | -5 | . | .

Screening results as filed in PubChem.
